This is an account of results in PubChem BioAssay AID504408 (Broad Institute, 2011).

In all, about 300,000 compounds went through this assay and about 5,200 (1.7%) were called active. What follows is part of a selection rich in actives, with near analogues and random picks from the rest. Unmarked numbers belong to inactive results.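 How the source made its calls: active means mean replicate activation of at least 50% with a set share of replicates each reaching 50%; inconclusive means only one of those two conditions met; inactive means mean below 50% and too few replicates reaching it.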

The experiment in a line: HSF-1 activators, primary screen, NIH3T3-HGL cells, MG132 stress, luminescence, single point (AID 504408).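 Further: 0% = median of the neutral control wells and 100% = twice that signal.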 The settings on record: NIH3T3-HGL HSF-1 luciferase reporter, MG132, 8 h; at 9 µM; hits give high values; 100% = twice DMSO control signal. (A reporter such as luciferase makes a cellular process visible.)
For the compound `COc1ccc(C(=O)CCC(=O)Nc2cccnc2)c(OC)c1`, the activation was 11.9%.

Regarding `O=C1[C@H]2[C@@H](c3ccc(F)cc3)N3C(=O)N(c4ccc(C(F)(F)F)cc4)C(=O)[C@@]3(Cc3ccccc3)[C@H]2C(=O)N1C1CCCCC1`, the activation was -4.57%.

Regarding `COC(=O)c1c(NC(=O)CN(c2ccc(C)c(C)c2)S(C)(=O)=O)sc2c1CCCC2`, the activation was 31.3%. Next, `Oc1ccccc1CNc1ncc(Br)cc1Br`: 114% (active). In the case of `Cn1cnnc1SCc1nnc(-c2ccccc2Br)o1`, the activation was 1.6%. Next, `O=C(c1cc(-c2ccc(Cl)s2)nc2ccccc12)N1CCOCC1`: 0.352%. Next, `Cc1ccn2c(=O)nc(SCC(=O)NCc3ccc(F)cc3)nc2c1`: 16.8%. As for `CCCNC(=O)c1onc(CSc2ccc(F)cc2)c1C(=O)NC(C)C`, the activation is -0.0105%.

Turning to `O=C(COC(=O)c1ccccc1SCC(=O)N1CCCC1)Nc1ccccc1OC(F)F`, the activation was 5.14%. In the case of `Cc1ccc(S(=O)(=O)N(CC(=O)N2CCc3ccccc3C2)c2cccc(Cl)c2)cc1`, the activation is 13%. Next, `O=C(CSc1nnc(-c2c[nH]c3ccccc23)n1-c1ccc(F)cc1)NCc1ccco1`: 58.5% (active).

For `COc1ccc(Cl)cc1NC(=O)CCN1CCOCC1`, the activation was -5.06%. Turning to `C(=N\Nc1ccc2ccccc2n1)/c1ccc2c(c1)OCO2`, the activation was -41.8%.

For `CC1(C)O[C@@H]2CC3C4C[C@H](F)C5=CC(=O)C=CC5(C)C4C(O)CC3(C)[C@]2(C(=O)CO)O1` (some centres not stated), the activation is -43.8%. Next, `COc1ccc(C2CC(c3cccs3)=NN2c2ccc(F)cc2)cc1OC` (configuration not stated): 22.9%; `COc1cc(NC(=O)c2cc([N+](=O)[O-])ccc2Br)ccc1NC(=O)c1ccco1`: 111% (active); `Cc1cc(NC(=O)C(C)N2C(=O)c3ccccc3S2(=O)=O)no1` (configuration not stated): -3.5%. Next, `CCCCN(C(=O)c1ccc(S(=O)(=O)N2CCOCC2)cc1)C1CCS(=O)(=O)C1` (configuration not stated): -15%; `Cc1ccc(S(=O)(=O)Nc2nc3ccccc3s2)cc1[N+](=O)[O-]`: 9.23%; `CNc1nc(-c2ccccc2)cc(-c2ccccc2)n1`: 74.1% (active). Take `COc1ccc(OC)c(S(=O)(=O)N2CCCC(C(=O)N3CCC(C(N)=O)CC3)C2)c1` (configuration not stated): the activation was -0.348%. Next, `COc1ccccc1OCC(=O)Nc1ccccc1C(=O)NC1CC1`: 6.1%; `O=C(CSc1nnc(-c2c[nH]c3ccccc23)o1)c1ccccc1`: 54.2% (active). Regarding `Cc1cc(C)cc(OCC(=O)O/N=C(\N)Cc2ccc([N+](=O)[O-])cc2)c1`, the activation was 59.9% (active). Next, `CC(=O)NC(Cc1c[nH]c2ccccc12)C(=O)NCCc1ccccc1` (configuration not stated): -11.2%; `COc1ccccc1-c1nnc(-c2ccc(F)cc2)o1`: 38.9%; `COc1ccc(CC(=O)OC(C)C(=O)Nc2ccc(S(N)(=O)=O)cc2)cc1` (configuration not stated): -0.48%. Turning to `Cn1cc([N+](=O)[O-])c(C(=O)Nc2ccc3c(c2)OCCO3)n1`, the activation is 48.7%. Next, `Cc1c(C(N)=O)sc2ncn(CCOc3ccccc3)c(=O)c12`: 58.5% (active); `CN(C)CCN(C(=O)CN1C(=O)c2ccccc2C1=O)c1nc2cc3c(cc2s1)OCCO3`: 16%.

Take `FC(F)Oc1ccc(NC(=S)NCc2ccco2)cc1Cl`: the activation is 7.43%. Next, `Cc1ccc(CSc2nc3[nH]ncc3c(=O)[nH]2)cc1`: 87.9% (active); `O=C(CNC(=O)c1cc2c(s1)CCC2)Nc1ccccc1Br`: 14.7%. Next, `Cc1ccc(Nc2nc(-c3ccc(O)cc3O)cs2)nc1`: -44.2%. Next, `Cc1ccc2c(NC(=O)C3CC3)cccc2n1`: -0.793%; `COC(=O)c1sccc1NC(=O)COc1ccc(Cl)cc1`: 65.1% (active). As to `CC(=O)N1CCN(C(=O)c2cc(-c3ccc(C)o3)nc3ccccc23)CC1`, the activation was -3%.

Consider `CCCSc1nc2[nH]ncc2c(=O)[nH]1`, for which the activation was -12.9%. For the compound `CCOC(=O)/C(C#N)=C/c1ccc(N2CCCCC2)cc1`, the activation was 54.1% (active). Next, `COc1ccc(NS(=O)(=O)c2ccc(C)c(C(=O)NNC(=O)c3csc(N4CCOCC4)n3)c2)cc1`: 4.38%; `O=C(CSc1ccc(-c2ccc(-n3cccn3)cc2)nn1)Nc1ccc([N+](=O)[O-])cc1`: 8.59%; `COc1ccc(CCc2nc(-c3cccs3)no2)cc1`: 65% (active).

Turning to `Cc1ccc(S(=O)(=O)N2CCN(C(=O)Cc3sc(C)nc3-c3ccc(F)cc3)CC2)c(C)c1`, the activation was 5.21%.

Consider `Cc1nn(C)c(C)c1NS(=O)(=O)c1ccc(OC(F)(F)F)cc1`, for which the activation is 0.0449%. Next, `COc1ccccc1-c1cc(C(=O)NCCCn2ccnc2)no1`: -0.494%; `Cc1noc(C)c1COc1ccc2ccc(=O)oc2c1`: 0.156%.

With `CCN1C(=O)[C@H]2[C@@H](c3ccc(SC4CCCCC4)c(OC)c3)N[C@@](Cc3ccccc3)(C(=O)OC)[C@H]2C1=O`, the activation was -7.66%. Take `CC1CCN(C(=O)COC(=O)c2cc(S(=O)(=O)N3CCOCC3)ccc2Cl)CC1`: the activation was -3.43%. Regarding `O=C1[C@H]2[C@@H](c3ccc(Cl)cc3)N3C(=O)N(c4cccc(F)c4)C(=O)[C@@]3(Cc3ccccc3)[C@H]2C(=O)N1C1CCCCC1`, the activation was -0.394%. Next, `COc1cccc(NC(=S)NCc2ccco2)c1`: 19.7%; `Cc1cccc(NC(=O)NC(=S)NC(=O)c2ccccc2)c1`: 13.9%. Take `O=C(COC(=O)Cc1ccccc1F)NNC(=O)c1ccc(Cl)cc1`: the activation was -9.93%. Next, `Cc1n[nH]c(=O)c2c(NC(=O)CSc3ccccc3F)oc(C)c12`: 6.59%; `Cc1ccc2nnn(Cc3cccc(C(C)(C)C)c3O)c2c1`: 59.9% (active). Next, `CCc1noc(C)c1C(=O)Oc1ccc(N(C)S(=O)(=O)c2ccc(C)c(C)c2)cc1`: -16.6%; `CC(Oc1cccc(Cl)c1)C(=O)Nc1ccc(S(=O)(=O)Nc2ncccn2)cc1` (configuration not stated): -4.25%; `O=C(CSc1ccc(-c2cccs2)nn1)Nc1ccccc1F`: -2.98%. Next, `CC12CCC(=O)N1C(C(=O)NCCN1C(=O)S/C(=C\c3ccccc3F)C1=O)CS2` (configuration not stated): 3.07%. Turning to `O=c1oc2ccccc2cc1-c1csc(Nc2ccc(O)cc2)n1`, the activation was 125% (active). For the compound `O=C(COC(=O)c1ccc([N+](=O)[O-])cc1Cl)NC(=O)c1ccccc1`, the activation was -8.14%. Next, `COc1ccccc1-n1nnnc1S(=O)(=O)Cc1ccc(Cl)cc1`: 235% (active). Next, `Cc1csc(NC(=O)c2ccc(-c3ccc(Cl)cc3Cl)o2)n1`: 3.06%; `O=[N+]([O-])c1ccc(S(=O)(=O)Nc2cccc(-c3ccc(N4CCCC4)nn3)c2)cc1`: -7.69%. Next, `Cc1cccc(Nc2nc3c(S(=O)(=O)c4ccccc4)nnn3c3ccccc23)c1C`: 8.48%; `C=CCn1c(SCc2ccc(C(=O)NCCO)cc2)nc2ccccc2c1=O`: -5.63%; `COc1ccc(C2CC(c3cccs3)=NN2c2ccccc2)cc1` (configuration not stated): 67.4% (active). On to `COC(=O)c1c(C)[nH]c(C(=O)NCCc2ccc(S(N)(=O)=O)cc2)c1C`, for which the activation was 22.1%. `CCOc1ccc(CC(=O)NCCS(=O)(=O)N2CCN(c3ccccc3)CC2)cc1`: the activation was 3.03%.

As to `O=C(COC(=O)c1ncc(Cl)c(Cl)c1Cl)NCc1cccs1`, the activation was -3.74%. With `O=C(Cn1ncc(N2CCCC2)c(Br)c1=O)c1ccc(Cl)cc1`, the activation is 75.4% (active).

Consider `Cc1c(NC(=O)CN(C)CC(=O)Nc2ccc(F)c(F)c2F)c(=O)n(-c2ccccc2)n1C`, for which the activation was 1.95%. In the case of `Cc1ccc(-n2nc(C)c(/C=N/NC(=O)c3cccs3)c2Cl)cc1`, the activation was -8.54%. For `CCCNC(=O)c1ccc(Cl)c(Cl)c1`, the activation is 8.76%.

With `Cc1ccc(S(=O)(=O)N(C)C)cc1NC(=O)COC(=O)/C=C/c1cccs1`, the activation is -10.8%. Next, `O=C(Nc1ccc2c(c1)CCC2)c1ccc(Br)s1`: 71% (active); `O=C(c1ccc(F)c(S(=O)(=O)N2CCOCC2)c1)N(CCc1ccccc1)Cc1ccccc1`: 6.07%. Regarding `CCS(=O)(=O)c1ccc(-c2cccc(NC(=O)c3ccc(Br)o3)c2)nn1`, the activation is -23.4%. Next, `CC1=NNC(=O)C1Cc1c(Cl)cccc1Cl` (configuration not stated): 8.87%; `Cc1ccc(-c2cc(C(=O)NC3CCN(Cc4ccccc4)CC3)c3ccccc3n2)cc1`: 11.6%.

Consider `COc1cc(C(=O)N(C)Cc2cccc(OC)c2OC)ccc1OCC(=O)Nc1cccc(C(F)(F)F)c1`, for which the activation is -3.36%. Next, `NC(=O)C1CCN(C(=O)c2cn(-c3ccccc3)nc2-c2cccnc2)CC1`: 32.4%.

For the compound `Cc1nc2c(c(C)nn2-c2ccccc2)c(C)c1C`, the activation is -8.62%. Next, `COc1ccc(S(=O)(=O)N2CCOCC2)cc1NC(=O)CSc1ncnc2ccccc12`: 72.7% (active); `CN1C(C(=O)NCc2ccco2)CC2Cn3c(nc4ccccc43)C21` (configuration not stated): -8.57%. Next, `C/C(=N\Nc1ncc(Cl)cc1Cl)c1cccs1`: -33.8%; `O=C(COC(=O)c1ccccc1Br)Nc1nnc(-c2ccccc2)o1`: -10.6%. Turning to `CC1=C(/C=C/C(C)=C/C=C/C(C)=C/C=C/C=C(C)/C=C/C=C(C)/C=C/C2=C(C)CCCC2(C)C)C(C)(C)CCC1`, the activation was 54.5% (active). Next, `COc1ccccc1NC(=O)Nc1nc(CC(=O)Nc2ccccc2F)cs1`: 23.4%; `COc1ccc(NC(=O)CN(C)C(=O)c2cccc(S(=O)(=O)N3CCN(c4ccccc4)CC3)c2)cc1`: 14.8%; `Cc1ccc(C(=O)Nc2ccc(C)c(S(=O)(=O)N(C)C)c2)s1`: 78.5% (active). Next, `CCN1C(=O)[C@H]2[C@@H](c3ccc(-c4ccc(OC)cc4)cc3)N[C@@](Cc3ccccc3)(C(=O)OC)[C@H]2C1=O`: 22.5%; `Cc1ccccc1NC(=O)N1CCCC1C(=O)NCc1ccccc1` (configuration not stated): -14.4%.
